# In ChEMBL document CHEMBL3988442, “University of Dundee, Small-Polar-MMV Screening Library” (2021):
# The campaign covered roughly 48,000 compounds. About 13,000 (27%) showed an effect of 50% or more. The list shows a part of the results.
# Test system: Wolbachia pipientis
# Test: Anti-Wolbachia Cell-Based Screen
# Format: functional
# Parameters: scale not given: in the data most compounds retested in dose-response had high values
# Settings: 5 µM
row,Compound,Percent Effect [%]
1,CCS(=O)(=O)NCCNc1c(C#N)cnc2c(C)cc(F)cc12,-8.935
2,O=C1CCC2(CCCN(C(=O)c3cccs3)C2)N1 (stereo not drawn),-85.27
3,COc1ccc(-c2cnc(CN3CCCC3CO)o2)cc1 (stereo not drawn),-7.324
4,Cc1ccc(C)c(SCC(=O)Nc2cccc(C(=O)N(C)C)n2)c1,-1.523
5,CCc1nnc(CN2CCN(C(=O)c3cc4ccccc4[nH]3)CC2)o1,0.1099
6,Cc1cnn(C2CN(c3nc(-c4ccncc4)nc4c3CCC4)C2)c1,-2.167
7,CCOc1cccnc1C(=O)N1CCC(c2ccccc2OC)C1 (stereo not drawn),-1.787
8,CCCc1ncc(CN(CCOC)Cc2cccs2)cn1,-13.63
9,O=C(NCC(=O)N1CCCc2ccccc21)c1c(O)cc(F)cc1F,103.6
10,Cc1cc(C)n(CCN2CCN(C(=O)c3ccccc3Br)CC2)n1,0.6022
11,CCN(C)S(=O)(=O)NC(C)c1cnc(N(C)C2CCCCC2)nc1C (stereo not drawn),-0.2104
12,CN(C)C(=O)[C@@H]1C[C@@H]2CCN(Cc3ccc4c(c3)OCO4)C[C@@H]2O1.O=C(O)C(F)(F)F,-14.9
13,COC(=O)CC1CCN(C(=O)c2ccc(-n3nnnc3C)cc2)CC1,129.7
14,CC1CN(C)CCN1C(=O)c1cnn(-c2cccc(Cl)c2)c1 (stereo not drawn),91.23
15,CCSCCC(C)N(C)C(=O)c1cc(C)on1 (stereo not drawn),-12.53
16,COC(=O)c1sccc1S(=O)(=O)NCCc1ccoc1,-8.727
17,CNS(=O)(=O)c1csc(C(=O)N(C)Cc2sccc2C)c1,1.133
18,CN(C)S(=O)(=O)N1CCC(Oc2cnccn2)CC1,2.095
19,CCC(CO)N(Cc1cccs1)C(=O)CSC (stereo not drawn),-12.18
20,CC1c2ncc(CN3CCN(C)CC3)n2CCN1CC1CC1.O=C(O)C(F)(F)F.O=C(O)C(F)(F)F.O=C(O)C(F)(F)F (stereo not drawn),-5.269
21,CCOCCN1CCN(Cc2nnc(-c3occc3C)o2)CC1CC (stereo not drawn),4.766
22,COCCN(CC1CC1)c1nc(CCN)nc2ccccc12,101.5
23,CN(C)S(=O)(=O)N1CC[C@]2(C[C@H](Oc3ncccc3F)CO2)C1.O=C(O)C(F)(F)F,-14.15
24,N#Cc1ccc(SCCC(=O)N(Cc2cccnc2)C2CC2)cc1,-7.889
25,CN(C)S(=O)(=O)N1CCC2(CCCN(Cc3ccc(F)cc3)C2=O)C1 (stereo not drawn),-3.561
26,COc1c(CNC2CCc3cc(Cl)ccc32)c(C)nn1C (stereo not drawn),202
27,CC1(C)[C@H](Cc2cc(CO)on2)C[C@@H]1NCc1ccc(CO)o1,-1.541

row,Compound,Percent Effect [%]
1,COCC(=O)N1CCn2c(Cn3cncn3)cnc2C1C (stereo not drawn),79.44
2,COC1CCN(C(=O)c2c(Cl)c3ccccc3n2C)CC1,-0.1607
3,CN(C)c1cc(C(=O)N2CCCCC2Cn2cccn2)ccn1 (stereo not drawn),105
4,CCN1CCN(CCNC(=O)c2sc(C)nc2C)CC1,76.69
5,CCOC1COC2(CCN(Cc3ccco3)CC2)C1.O=C(O)C(F)(F)F (stereo not drawn),-20.65
6,O=S(=O)(Cc1ccccc1)NCC1CCCN(Cc2cccs2)C1 (stereo not drawn),-20.75
7,Cc1nnc(NC(=O)NCc2ccc(OC3CCCC3)nc2)s1,94.72
8,Cc1ccccc1-c1cncc(C2CCN(CC(=O)N(C)C)CC2)n1,124.8
9,COc1ccc(OCC(C)NS(C)(=O)=O)cc1 (stereo not drawn),-2.499
10,CSc1ncccc1C(=O)Nc1ccc(Cn2ccccc2=O)cc1,85.69
11,O=C1CN(C(=O)c2ccc(Cl)cc2)CC(O)CN1Cc1cccs1 (stereo not drawn),98.52
12,CCOCCN1CCN(CCC(=O)N2CCCCC2)CC1C (stereo not drawn),-8.269
13,Cc1ccccc1CN(CCN(C)C)C(=O)c1ccc2nccn2c1,-23.59
14,O=C(Cc1csc(-c2ccccc2F)n1)NCc1cccc(C(=O)O)c1,94.98
15,Cc1nc(CCCNC(=O)[C@H]2CNC[C@@H](C(=O)N3CCCC3)C2)sc1C,84.73
16,CNC(=O)[C@@]12CCC3(CCN(S(C)(=O)=O)CC3)[C@@H]1CN(S(C)(=O)=O)C2,14.17
17,Cc1nn(C)c(N(C)C)c1CNCCC(=O)NC1CCCC1,122.8
18,Cc1nnc(CN2CCCC2c2cccc(Br)c2)o1 (stereo not drawn),20.93
19,CCc1nc(CN2CCN(C(=O)c3cnccn3)CC2)cs1,-1.168
20,CC(C)n1ccnc1C1CCCN(c2nc3ccccc3s2)C1 (stereo not drawn),8.79
21,Cc1cccc2nc(CN3CCCC(C)C3)cc(=O)n12 (stereo not drawn),12.06
22,Cc1cc(C2CCCN2C(=O)NCc2cccnc2N(C)C)on1 (stereo not drawn),-7.167
23,CN(C)CCN1C(=O)CCC12CCN(C(=O)CC1CC1)CC2,92.35
24,Cc1nnc2n1CCN(CCOc1ccccc1)C2,2.68
25,O=C(O)C(F)(F)F.O=C1[C@H]2CN(CC3CCOCC3)C[C@H]2CN1c1ccsc1,-12.76
26,Cc1cccc(N2CCN(C(=O)C3CC4(CCNCC4)CN3)CC2)n1 (stereo not drawn),-9.883
